Source: PubChem BioAssay (NCI)
The panel holds about 83,000 compounds, 20% with a hit somewhere; the sample as a whole holds those more often.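 In brief: 96-well plates, 48 h treatment, single concentration, percent growth endpoint.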 Unmarked numbers belong to inactive results. Activity calls are given as the source filed them. Rule for the calls: active = growth percent below 10; inactive = the rest.

Tests used:
Assay in all cases: NCI-60 one-dose screen, 48 h (100 = growth as untreated, 0 = no growth, -100 = all killed)
Conditions in all cases: 10 µM unless noted
SK-MEL-2 melanoma = system: SK-MEL-2 melanoma
EKVX NSCLC = system: EKVX NSCLC
SN12C renal = system: SN12C renal
UO-31 renal = system: UO-31 renal
TK-10 renal = system: TK-10 renal
ACHN renal = system: ACHN renal
CAKI-1 renal = system: CAKI-1 renal
A498 renal = system: A498 renal
CCRF-CEM leukemia = system: CCRF-CEM leukemia
MOLT-4 leukemia = system: MOLT-4 leukemia

| Structure (SMILES) | growth (SK-MEL-2 melanoma) | growth (EKVX NSCLC) [%] | growth (SN12C renal) | growth (UO-31 renal) | growth (TK-10 renal) [%] | growth (ACHN renal) | growth (CAKI-1 renal) | growth (A498 renal) | growth (CCRF-CEM leukemia) | growth (MOLT-4 leukemia) |
| --- | --- | --- | --- | --- | --- | --- | --- | --- | --- | --- |
| CCC1=C[C@@H]2C[C@]3(C(=O)OC)c4[nH]c5ccccc5c4CC[N@+](CC(=O)Nc4cc5c(cc4OC)N(C)[C@H]4[C@@](O)(C(=O)OC)[C@H](OC(C)=O)[C@]6(CC)C=CCN7CC[C@]54[C@@H]76)(C2)[C@H]13 | 105% | 105 | 105% | 84.4% | 98.6 | 106% | 93.2% | 121% | 80.6% | 108% |
| O=C1C(=O)N(Cc2ccc(-c3ccccc3)cc2)c2ccc(OC(F)(F)F)cc21 | 69.7% | 94.3 | 21.2% | 45.5% | 63.9 | 41.7% | 31.7% | 84.8% | 9.7% (active) | 30% |
| O=CN1N=C(c2cccc(Nc3ccnc4cc(Cl)ccc34)c2)CC1c1ccccc1 (stereo not given) | 1.53% (active) | 34.3 | 30.9% | 10.6% | 32.2 | 30.3% | 11.8% | 5.63% (active) | 8.4% (active) | 10% |
| Cc1cn(-c2cc(NC(=O)c3cccc(C#Cc4cccc5[nH]nc(N)c45)c3)cc(C(F)(F)F)c2)cn1 | 22.5% | 56.7 | 29.9% | 9.11% (active) | 78.8 | 21.5% | 75.7% | 35.1% | 15% | 20.7% |
| O=C(N/N=C/c1ccc(Cl)cc1)c1[nH]c2ccc(Cl)cc2c1-c1ccccc1 | -9.34% (active) | 40.7 | 28.1% | 24.7% | 51.8 | 28.4% | 20.9% | 36.2% | 19.3% | 33.7% |
| COc1ccc(-c2nc3cc(C(=O)NCc4ccccc4)ccc3n2C2CCCCC2)cc1 | 91.3% | 46.4 | 94.6% | 61.6% | 90.9 | 74.3% | 70.5% | 82.4% | 76.8% | 66.6% |
| CC/C(=C(/c1ccc(Cl)cc1)c1ccc(OCCN(C)C)cc1)c1ccc(Cl)cc1 | 80.9% | 73.7 | 81.3% | 64.3% | 77.8 | 83.9% | 60.4% | 59% | 62.5% | 58.2% |
| Nc1cc(C(=O)NC[C@H]2CN(c3ccc(N4CCC(C(=O)O)CC4)cc3)C(=O)O2)ccc1Cl | 115% | 95.3 | 98.8% | 80.4% | 104 | 101% | 87.7% | 95.8% | 104% | 99.4% |
| COCCOc1cc2ncnc(N3CCN(c4ncc(S(=O)(=O)N5CCCCC5)cn4)CC3)c2cc1OCCOC | 105% | 104 | 104% | 78.1% | 106 | 115% | 101% | 92.1% | 84.5% | 91.9% |
| Oc1c(Br)cc(Br)c2ccc(Cn3cc(-c4ccc(C(F)(F)F)cc4)nn3)nc12 | 90.9% | 83.6 | 71% | 63.5% | 99.1 | 26.4% | 13.2% | 96.8% | 2.97% (active) | 11.3% |
| CCCCCCCCCCCCCCCCOCCCOP(=O)(O)C1CCCN(O)C1=O (stereo not given) | 36% | 33.9 | 16.3% | 5.07% (active) | 33.1 | 10.5% | 16.6% | 1.39% (active) | 5.85% (active) | 7.18% (active) |
| Clc1ccc2c(NC3CCC(N4CCOCC4)CC3)ccnc2c1 (stereo not given) | 113% | 72.6 | 90.5% | 75.3% | 80.8 | 73.8% | 75.1% | 75.5% | 85.5% | 74.4% |
| CCCCCN1C(=O)/C(=c2\sc3n(c2=O)C2C(NN=3)N(CC)C(=O)N2CC)c2ccccc21 (stereo not given) | 21.3% | 26.3 | -50.5% (active) | -40.8% (active) | 19.9 | 2.83% (active) | 7.55% (active) | -27.8% (active) | -15.6% (active) | 4.79% (active) |
